From PubChem BioAssay AID588689 (Southern Research Specialized Biocontainment Screening …, 2011) come the findings set out here.

About 1,000 (0.29%) of roughly 340,000 compounds were called active. Rule as the data show it: inconclusive = inhibition above about 29% without an active follow-up result; inactive = below that. These entries were drawn from the full list. Measured potencies and affinities stand elsewhere.

The experiment concerns the target Genome polyprotein (Dengue virus type 2 (strain 16681-PDK53)) (UniProt P29991). Nature of the experiment: Dengue-2 NS5 methyltransferase inhibitors, primary screen, biochemical, confirmation dose response (AID 588689). Conditions: Dengue-2 NS5 methyltransferase capping enzyme assay, at 25 µM, stronger effect = higher value.
[1] abbreviates: measured here: pilot screen replicate inhibition.

As a reminder, the inhibition is the drop in the measured response relative to a control, in per cent. `O=c1cc(-c2nn[nH]n2)[nH]c(=O)[nH]1`: the inhibition is -0.8% (inactive).

With `O=C(CN1C(=O)c2cccc([N+](=O)[O-])c2C1=O)N1CCc2ccccc2C1`, the inhibition is -5.49% (inactive).

`O=c1c(C(c2ccc(Cl)cc2)c2c(O)nc3n(c2=O)CCS3)c(O)nc2n1CCS2`: the inhibition was 3.89% (inactive).

Turning to `O=c1c(C(c2ccc(F)cc2)c2c(O)nc3n(c2=O)CCS3)c(O)nc2n1CCS2`, the inhibition was -0.78% (inactive).

`O=c1c(C(c2ccc(Br)cc2)c2c(O)nc3n(c2=O)CCS3)c(O)nc2n1CCS2`: the inhibition is 11.7% (inactive).

Consider `O=c1c(C(c2ccc(O)cc2)c2c(O)nc3n(c2=O)CCCS3)c(O)nc2n1CCCS2`, for which the inhibition was 60.7% (inactive).

Take `O=Cc1ccc(F)c([B-](F)(F)F)c1`: the inhibition was -5.86% (inactive).

As to `COc1ccc(N2CC(C(=O)NC3CCCCC3)CC2=O)cc1` (stereo not drawn), the inhibition is -15.2% (inactive).

With `NC(=S)N=Nc1c(O)[nH]c2ccccc12`, the inhibition was -8.45% (inactive).

`NC(=S)N=Nc1c(O)[nH]c2ccc(F)cc12`: the inhibition is 1.93% (inactive).

`Cc1ccc(C)c(S(=O)(=O)NC2CCSC2=O)c1` (stereo not drawn): the inhibition is 0% (inactive).

Consider `COc1ccc(NS(=O)(=O)c2cc(NC(=O)c3cccc(OCc4c(C)noc4C)c3)ccc2OC)cc1`, for which the inhibition is -4.53% (inactive).

For the compound `Clc1ccc(Oc2nc(Oc3ccc(Cl)cc3)nc(N3CCOCC3)n2)cc1`, the inhibition is 5.62% (inactive).

Turning to `CC(NC(=O)C12CC3CC(CC(C3)C1)C2)C(=O)N/N=C/C1=C(N2CCOCC2)C(=C\c2ccccc2)/CC1` (stereo not drawn), the inhibition is -2.59% (inactive).

For the compound `CN(C)c1cccc2c1C(=O)c1ccccc1C2=O`, the inhibition is 2.91% (inactive).

In the case of `CN(CCO)C(=O)c1cccc2c1-c1ccccc1C2=O`, the inhibition was 2.07% (inactive).

On to `Cc1nnc(NC(=O)CSc2nnc(CCNC(=O)c3ccccc3F)n2C)s1`, for which the inhibition was -9.78% (inactive).

Take `O=C(O)c1cccc(O)c1O`: the inhibition is 2.93% (inactive).

Regarding `Cc1oc2c(O)c(O)ccc2c(=O)c1-c1ccccc1`, the inhibition is 1.39% (inactive).

In the case of `O=C1c2ccccc2C(=O)c2c1ccc(O)c2O`, the inhibition is 0% (inactive).

As to `Cc1cc(=O)oc2c(O)c(O)ccc12`, the inhibition was 0.73% (inactive).

`CC(C)(Oc1ccc(Cl)cc1)C(=O)Nc1ccc2oc(-c3ccncc3)nc2c1`: the inhibition was 2.08% (inactive).

Take `COc1cc(C)c(S(=O)(=O)NCc2ccc3c(c2)OCO3)cc1C`: the inhibition was -1.39% (inactive).

For the compound `Cc1nn(-c2ccccc2)nc1CNC(=O)C(C)Cc1ccccc1` (stereo not drawn), the inhibition was -2.38% (inactive).

As for `O=C(C1=C[C@H](C2CCCCC2)C[C@H](OCc2ccc(CO)cc2)O1)N1CCOCC1`, the inhibition was -6.54% (inactive).

As for `CCCCC(NC(=O)Cc1c(C)c2cc3c(C)c(C)oc3c(C)c2oc1=O)C(=O)O` (stereo not drawn), the inhibition was 1.31% (inactive).

On to `Cc1c(CC(=O)N[C@@H](C)C(=O)O)c(=O)oc2c(C)c3occ(-c4ccccc4)c3cc12`, for which the inhibition was -0.65% (inactive).

As to `CCCC(NC(=O)Cc1c(C)c2cc3c(C)c(C)oc3c(C)c2oc1=O)C(=O)N[C@@H](Cc1ccccc1)C(=O)O` (stereo partly drawn), the inhibition was 1.45% (inactive).

With `CSC[C@H](NC(=O)Cc1c(C)c2cc3c(C)c(C)oc3cc2oc1=O)C(=O)N[C@@H](Cc1ccccc1)C(=O)O`, the inhibition was 1.4% (inactive).

Turning to `CCCOc1ccc(NC(=O)CC2C(=O)N(CC)C(=S)N2Cc2cccs2)cc1` (stereo not drawn), the inhibition was -2.45% (inactive).

Take `C/C(=C\c1cccc(Cl)c1)C(=O)c1c(C)cc(C)[nH]c1=O`: the inhibition was 0.68% (inactive).

In the case of `COc1ccc(S(=O)(=O)N2CCN(c3ccccc3)CC2)cc1`, the inhibition was -2.22% (inactive).

As to `Cc1cccc(N2CCN(c3nc(C)cc(C)c3C#N)CC2C)c1` (stereo not drawn), the inhibition is -4.66% (inactive).

Take `CCOc1ccc(/C=C2\SC(=S)N(C(C(=O)O)c3ccccc3)C2=O)cc1OC` (stereo not drawn): the inhibition is 16.8% (inactive).

Consider `COc1ccc(/C=C2\SC(=S)N(C(C(=O)O)c3ccccc3)C2=O)c(OC)c1` (stereo not drawn), for which the inhibition is -11.9% (inactive).

As for `COc1cccc(/C=C2\SC(=S)N(N3CCOCC3)C2=O)c1OC`, the inhibition was -5.48% (inactive).

Take `O=C1/C(=C/c2cccs2)SC(=S)N1c1ccccc1`: the inhibition is -4.85% (inactive).

As for `CCOc1ccc(/C=C2/SC(=S)N(C(C(=O)O)c3ccccc3)C2=O)cc1OCC` (stereo not drawn), the inhibition is 22.1% (inactive).

In the case of `COc1cccc(/C=C2\SC(=S)N(c3cccnc3)C2=O)c1OC`, the inhibition is 6.89% (inactive).

Turning to `COc1ccc(OC)c(/C=C2\SC(=S)N(C(C(=O)O)c3ccccc3)C2=O)c1` (stereo not drawn), the inhibition was -26.1% (inactive).

With `O=C(O)C(c1ccccc1)N1C(=O)/C(=C\c2ccc(-c3ccccc3Cl)o2)SC1=S` (stereo not drawn), the inhibition was 12.4% (inactive).

As for `CC1(C(=O)N2CCN(c3ccc([N+](=O)[O-])cc3)CC2)CC1(Cl)Cl` (stereo not drawn), the inhibition is -2.36% (inactive).

As to `CN(CC(=O)Nc1ccc(F)cc1)C(=O)CSc1nccn1C`, the inhibition was 7.2% (inactive).

In the case of `Cn1nc(C(=O)NCc2cccc(Cl)c2)c2c1-c1ccccc1S(=O)(=O)C2`, the inhibition is 5.32% (inactive).

Turning to `COc1cccc(C(=S)N2CCOCC2)c1OS(=O)(=O)c1ccc(Cl)cc1`, the inhibition was 1.61% (inactive).

Turning to `CC(C)Cc1ccc(C(C)NC(=O)Cc2ccc(S(=O)(=O)N3CCOCC3)s2)cc1` (stereo not drawn), the inhibition was -1.45% (inactive).

With `O=C(Nc1ccccc1[N+](=O)[O-])c1cccc(N2C(=O)CCC2=O)c1`, the inhibition was -7.81% (inactive).

In the case of `O=C(O)c1cnc(-c2ccccc2)nc1C(F)(F)F`, the inhibition was -8.19% (inactive).

`COC(=O)Nc1nc(-c2ccccc2)c(C(=O)c2ccccc2)s1`: the inhibition is -4.12% (inactive).

Turning to `COc1cccc(-c2ccc3ncnc(NCc4cccc(C)c4)c3c2)c1`, the inhibition is -0.8% (inactive).

As for `COc1ccc(CNC(=O)/C=C/c2cc3c(cc2Br)OCO3)cc1`, the inhibition was -8.34% (inactive).

`COc1cc(/C=C2\OC(=O)c3c(OC)cccc32)ccc1O`: the inhibition was -20.1% (inactive).

For the compound `COc1cc(C(=O)O)c2c(c1C)OC(=O)c1c(C)cc(O)c(C=O)c1O2`, the inhibition was 0.72% (inactive).

Turning to `O=C(O)C1C2CCC(O2)C1C(=O)Nc1ccc(Br)cc1F` (stereo not drawn), the inhibition is -6.36% (inactive).

For the compound `C=CCC[C@@H](Cc1ccc(F)cc1)C(=O)OC[C@@H](Cc1ccccc1)NC(=O)[C@@H](CC=C)CC(=O)N[C@@H](CO)Cc1ccccc1`, the inhibition was -4.81% (inactive).

In the case of `CC(C)CSC1=NSC2=NC(=O)/C(=C\c3cccs3)C(=N)N12`, the inhibition was 24.3% (inactive).

In the case of `N=C1/C(=C/c2cccs2)C(=O)N=C2SN=C(SCc3ccccc3)N12`, the inhibition was -11.6% (inactive).

In the case of `CCCCCCCCCCNC(=O)CCn1[nH]c(=O)c2ccccc2c1=O`, the inhibition was -4.1% (inactive).

In the case of `Cc1cccc(C)c1OCCn1nnc2ccccc21`, the inhibition is 1.31% (inactive). Moreover, the inhibition under setting [1] is -3.03%.

`COc1cc(/C=C2/C(=O)N(c3ccc(C(=O)O)cc3)N=C2C)cc(OC)c1O`: the inhibition was -28.1% (inactive).

For the compound `COc1cc(/C=C2/C(=O)N(c3cccc(Br)c3)N=C2C)cc(OC)c1O`, the inhibition is -25.2% (inactive).

For the compound `COc1cc(/C=C2\C(=O)N(CCC#N)N=C2C)ccc1OCC(=O)Nc1ccccc1`, the inhibition is 27.7% (inactive).

With `COc1ccc(/C=C2\N=C(C)N(c3ccc(C(=O)O)cc3)C2=O)cc1OC`, the inhibition is -13.8% (inactive).

As to `Cc1ccccc1NC(=O)Cn1nnc(S(=O)(=O)c2ccc(C(C)(C)C)cc2)c1N`, the inhibition was -3.62% (inactive).

In the case of `NC(=O)N/N=C/c1ccc(-c2cccc(C(F)(F)F)c2)o1`, the inhibition is -7.73% (inactive).

On to `Fc1cccc(/C=C2\CCCC3=C2NC(=S)NC3c2cccc(F)c2)c1` (stereo not drawn), for which the inhibition was 3.88% (inactive).

For the compound `COC1=C(Nc2ccc(C)cc2)C(=O)c2ccccc2C1=O`, the inhibition was 1.28% (inactive).

For the compound `Cc1ccc(SC2=C(Sc3ccc(C)cc3)C(=O)c3ccccc3C2=O)cc1`, the inhibition is 22.2% (inactive).

On to `COc1ccc(CN2CC(C(=O)NCCN3CCOCC3)CC2=O)cc1` (stereo not drawn), for which the inhibition was 0.54% (inactive).

On to `O=C(CN1C(=O)COc2ccc(Cl)cc21)N1CCc2ccccc21`, for which the inhibition is -2.43% (inactive).

Regarding `Cc1cc(C)n(-c2nc3ccccc3c(=O)n2OCC#N)n1`, the inhibition was -1.94% (inactive).

In the case of `CC(=O)Oc1ccc(N(C(C)=O)S(=O)(=O)c2ccc(C)cc2)c2ccccc12`, the inhibition was -8.55% (inactive).

On to `CC(=O)Oc1ccc(N(C(C)=O)S(=O)(=O)c2ccccc2)c2ccccc12`, for which the inhibition is 6.04% (inactive).

For `O=C(NCCCn1ccnc1)c1ccc(Cl)s1`, the inhibition was -4.6% (inactive).

Regarding `O=S(=O)(Nc1ccc(N=Nc2ccc(O)c3ccccc23)cc1)c1ccccc1`, the inhibition was 6.54% (inactive).

`O=S(=O)(O)c1ccc(N=Nc2ccccc2)cc1`: the inhibition is -9.54% (inactive).

Consider `O=C(C[n+]1ccc(C(=O)c2ccccc2)cc1)Nc1ccccc1OC(F)F`, for which the inhibition was -15.9% (inactive).

As to `O=P(C(=S)Nc1ccccc1Cl)(c1ccccc1)c1ccccc1`, the inhibition is -1.15% (inactive).

Consider `Cc1ccc(NC(=O)c2ccccc2NS(=O)(=O)c2ccc(Cl)s2)cc1`, for which the inhibition is -0.66% (inactive).

As to `O=C(Nc1ccccc1)c1ccccc1NS(=O)(=O)c1ccc(Cl)s1`, the inhibition was 10.3% (inactive).

On to `COC(=O)[C@]1(C)N[C@H](CN(C)S(=O)(=O)c2ccc(OC)cc2)[C@@H]2C(=O)N(C)C(=O)[C@@H]21`, for which the inhibition is -4.63% (inactive). Also, under setting [1], the inhibition was -0.915%.

Regarding `Cc1ccc(S(=O)(=O)N2CCOCC2)cc1C(=O)NC1CCCC(C)C1C` (stereo not drawn), the inhibition was 1.47% (inactive).

On to `CCCC1=C([O-])C2N=CC=CC2=[N+](c2ccccn2)C1=O` (stereo not drawn), for which the inhibition was -1.93% (inactive).

Take `COC(=O)C1OC2(OC1C(=O)OC)c1ccccc1-c1ccccc12` (stereo not drawn): the inhibition was -6.04% (inactive).

In the case of `O=C1c2ccccc2C(O)N1c1ccc(Cl)cc1` (stereo not drawn), the inhibition is -2.08% (inactive).

On to `CC(C)(Oc1ccc(Cl)cc1)C(=O)NC1CCSC1=O` (stereo not drawn), for which the inhibition is -4.81% (inactive).

Turning to `CCOC(=O)N1CCC(NC(=S)Nc2ccc3nc(N4CCN(CC)CC4)cc(C)c3c2)CC1`, the inhibition is -6.96% (inactive).

With `COc1ccc(-c2cc(C(=O)NCCN3CCOCC3)c3ccccc3n2)c(OC)c1`, the inhibition was -2.05% (inactive).

For `Cc1cccc(N(CC(=O)O)CC(=O)O)c1`, the inhibition was 0.96% (inactive).

Regarding `COc1cccc(C(=O)C(C#N)=C(SC)SC)c1`, the inhibition is 12.4% (inactive).

On to `CSC(=CC(=O)c1ccccc1)SC`, for which the inhibition is -2.05% (inactive).
